# Screening data (PubChem)
# The list is not random: actives were taken first. Their share in the collection is about 7.2%.
# HCV inh – HCV inhibition | Huh7.5.1 HCVcc-Cre infection, luciferase reporter, 44 h | 340,000 compounds, 3.4% hits | Potency, µM (top dose mostly 41.8 µM), for the others: at the top dose activity change, negative = inhibition, usual class: inhibitors
#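 Luciferase read-out (15 sec integration) after a 15 min room-temperature substrate step quantifies HCVcc-Cre infection. Cells, 1,000 per well, had compound added 4 h post-plating, then virus at ~0.5 moi, and were cultured 44 h.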
# RE007 growth inh – less growth of the S. pombe RE007 Vpr strain | S. pombe RE007 Vpr strain, BacTiter-Glo ATP luminescence, 24 h | Potency, µM (doses to about 92.2 µM), inactives show at the top dose activity change, negative = less growth, usual class: inhibitors | 360,000 compounds, 0.21% hits | AID 651644; active = well fitted falling curve with a large enough effect; inconclusive = small, poorly fitted or top-dose-only effect; inactive = no such curve, though single readings can be large or run the other way; also: nearly all actives have a fitted effect of over 50% in size
#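 Fission yeast RE007 carrying one integrated HIV-1 vpr copy, seeded at OD 0.01 in PMG+AL medium with 23 nL pinned compound. Grown 24 h at 30 degrees; viability read by BacTiter-Glo luminescence after 5 min.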
# Lassa entry inh – blocks Lassa virus binding to or entry into cells; AID 540256; Potency, µM (top dose mostly 37.9 µM), for inactives: at the highest dose activity change, negative = inhibition, usual class: inhibitors; 300,000 compounds, 1.2% hits; Lassa virus pseudotype entry inhibition, cell reporter; calls by dose curve; tested in HEK293 cells; also: nearly all actives have a fitted effect of over 50% in size
# Sm TGR block – inhibitors of Schistosoma mansoni thioredoxin glutathione reductase | purified TGR, DTNB reduction, TNB absorbance 405 nm | 360,000 compounds, 3% hits | Potency, µM (top dose mostly 114 µM), for the others: at the highest dose activity change, negative = inhibition, usual class: inhibitors; also: nearly all actives have a fitted effect of over 60% in size
#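 Kinetic colorimetric format: TGR-catalysed, NADPH-driven DTNB reduction monitored via TNB absorbance. Enzyme dispensed at 20 nM; compound exposure 15 min at room temperature before reaction start.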
# Marburg entry inh – blocks Marburg virus binding to or entry into cells; Marburg virus pseudotyped entry inhibition, cell reporter; Potency, µM (titrated, usually from 37.8 µM), inactives show at the highest dose activity change, negative = inhibition, usual class: inhibitors; 300,000 compounds, 1.8% hits; AID 540276; calls by dose curve; tested in HEK293 cells
# FMDV antiviral – blocks foot and mouth disease virus | FMDV antiviral cell-based qHTS | Potency, µM (series often up to 57.9 µM), inactives show at the top dose activity change, negative = inhibition, actives largely listed as inhibitors | 410,000 compounds, 1.2% hits; calls by dose curve; tested in HEK293T cells; also: read-out not given here; nearly all actives have a fitted effect of over 45% in size
# The depositor's hits bear a star; ? = inconclusive; / = no result given; ! = a repeat was not active; [ ] = another dose, or the depositor's remark. Unless noted, calls follow the shape of the dose curve; as a rule, active = well fitted curve in the direction sought with a large enough effect; inconclusive = small, poorly fitted or top-dose-only effect, or another doubt; inactive = no such curve, though single readings can be large; an effect the other way counts as inactive or inconclusive. % is scaled to controls: 0 for no effect and ±100 for the full control effect; potency is read from the fitted curve at half-maximal effect.
SMILES,HCV inh,RE007 growth inh,Lassa entry inh,Sm TGR block,Marburg entry inh,FMDV antiviral
COc1ccc(-c2cn3c(n2)sc2cc(C(=O)Nc4c(C)cccc4C)ccc23)cc1,/,/,-15.2%[46.1 µM],-2.3%,/,-16.9%
Cc1nc(NC(C)c2ccccc2)c2oc3ccccc3c2n1 (centres undefined),6.31µM*,-12.5%,?,1.1%,?,12.6µM*
O=C(NC1CCCCCC1)c1ccc(Br)o1,4.4%,-5.2%,12.3%[46.1 µM],1.4%,?,31.1%
O=c1c2c3c(sc2ncn1/N=C/c1ccc([N+](=O)[O-])o1)CCCC3,14.2%,-1.9%,?,-10.6%,0.6%,28.2µM*
O=C(CSc1nnc(-c2cccnc2)n1Cc1ccco1)c1ccccc1,21.8%,1.3%,3.2%,-30.8%,19.7%,-4.4%
CCOC(=O)Cn1nnc(-c2ccc(OCC(C)C)cc2)n1,17.5%,-27.9%,10.8%,-1.0%,2.9%,27.0%
COC(=O)C[C@@H]1CC[C@H](NC(=O)Cc2ccccn2)[C@@H](CO)O1,/,11.4%,/,/,/,-11.5%
CC1CCCN(C(=O)c2cc3ccc4cccnc4c3[nH]2)C1 (centres undefined),/,/,-14.2%[46.1 µM],1.1%,/,14.1µM*
CCn1c(=O)c2cc(C(=O)N(CCN(C)C)Cc3ccccc3)sc2c2ccccc21,/,/,22.9%[46.1 µM],33.7%,4.1%[46.1 µM],-8.9%
Cc1ccc(-c2csc(NC(=O)c3cccc(S(=O)(=O)N4CCN(C)CC4)c3)n2)cc1,?,-4.1%,-3.8%,0.9%,-1.6%,12.6µM*
CSc1oc(-c2ccc(F)cc2)nc1S(=O)(=O)c1ccc(Br)cc1,/,/,?,8.5%,-10.9%[46.1 µM],-21.2%
COC(=O)COc1ccc(C2C(C(=O)OC)=C(C)NC3=C2C(=O)c2ccccc23)cc1OC (centres undefined),/,/,-0.7%[46.1 µM],-4.2%,9.6%[46.1 µM],-16.1%
c1ccc(-n2cccc2CNC2CCCCC2)cc1,5.6%,-20.2%,2.0%,2.3%,20.6µM*,/
Cc1cc(C)n2nc(SCC(=O)c3cc(C)n(-c4cc(C)on4)c3C)nc2n1,4.47µM*,-23.8%,-18.1%,?,-18.7%,?
COC(=O)c1c(SC)nc2ccccc2c1OCc1ccc(C)cc1C,/,/,21.4%[46.1 µM],6.6%,/,-20.5%
CC(NC1CCN(Cc2ccccc2)CC1)c1ccc(F)cc1 (centres undefined),?,13.6%,?,-19.3%,?,-20.8%
C/C=C(\C)C(=O)N[C@@H](C)CN1C2=NC[C@H](C(C)C)N2C[C@H]1Cc1ccc(OC)cc1,-2.9%[8.37 µM],-12.5%,/,5.62µM*,/,-8.6%
NCC12CC3CC(C1)CC(c1ccc(Br)cc1)(C3)C2,12.6µM*,/,/,0.8%,/,?
CCOC(=O)c1ccc(NC(=O)C(Cc2ccccc2)NS(=O)(=O)c2ccc(Br)s2)cc1 (centres undefined),/,/,-3.1%[46.1 µM],6.4%,-0.1%[46.1 µM],-12.0%
CN(C)c1cccc(C(=O)NCC2Cc3cccc(-c4cncnc4)c3O2)c1 (centres undefined),/,/,/,/,/,13.0%
O=C(c1ccc(-c2ccccc2)c(F)c1)C1CCCN(CCO)C1 (centres undefined),11.2µM*,3.0%,-19.6%,0.0%,?,5.0%
Cc1cccc(NC(=O)CSc2cc(C)c3ccccc3n2)c1,/,/,?,5.5%,2.24µM*,-26.2%
Oc1c(Cl)cc(Cl)cc1/C=N/Nc1ncc(Br)cn1,2.24µM*,-16.1%,?,-6.7%,?,-15.1%
N=C(N)c1ccc(OCCCCCOc2ccc(C(=N)N)cc2)cc1,2.24µM*!,-17.2%,?,5.4%,?,?
CCC(CO)Oc1cc(NCc2ccccc2Cl)c2ncn(C(C)C)c2c1 (centres undefined),2.24µM*,1.4%,/,-18.6%,/,5.7%
SMILES,HCV inh,RE007 growth inh,Lassa entry inh,Sm TGR block,Marburg entry inh,FMDV antiviral
O=S(=O)(c1ccc(SCCOc2ccccc2Cl)nc1)N1CCCC1,12.6µM*,-18.7%,/,8.4%,/,?
Cc1nc2ccc(NC(=O)c3ccc(S(=O)(=O)N(C)c4ccccc4)cc3)cc2s1,?,3.1%,?,-9.7%,?,22.4µM*
Cc1cc(C)n(-c2cc(C(C)(C)C)nc3c(-c4ccccc4)cnn23)n1,?,4.1%,?,6.8%,?,3.2%
COc1ccc(C2c3ccc4ccccc4c3Oc3ncn(CCO)c(=N)c32)cc1 (centres undefined),?,-21.2%,8.91µM*,-14.2%,?,0.5%
C/C(=N/Nc1nc(C)cc(-c2ccccc2)n1)c1ccco1,?,-22.2%,?,-2.5%,0.2%[46.1 µM],-0.2%
Cc1ccc(C)c(NC(=O)CN(C)S(=O)(=O)c2cccc3nsnc23)c1,/,/,5.4%[46.1 µM],0.9%,-12.5%[46.1 µM],-12.7%
COc1ccc2[nH]c(=O)c(CN(Cc3ccccc3OC)Cc3nnnn3CC3CCCO3)cc2c1 (centres undefined),11.6%,-16.0%,-2.2%,-15.0%,-22.2%,-4.0%
COc1ccc(NC(=O)C2CCCN(c3c4c(nc5ncnn35)CCC4)C2)cc1OC (centres undefined),-22.1%,4.2%,-26.3%,0.6%,-17.1%,-29.2%
C=CS(=O)(=O)N(Cc1ccc(Cl)c(Cl)c1)C[C@@H](O)CO,14.1µM*,-19.3%,?,/,/,-7.6%
COc1cc(OC)cc(C(=O)Nc2sc3c(c2C(N)=O)CCC3)c1,2µM*,29.6%,?,-19.5%,-0.3%[46.1 µM],4.0%
CSc1ccc(C2c3[nH]c4ccccc4c3CCN2C(=O)CCc2ccccc2)cc1 (centres undefined),/,/,2.51µM*,6.7%,/,2.4%
COc1cc(CNC(=O)C2CCCC2)cc(OC)c1OC,8.7%,-9.9%,3.9%,3.16µM*,-29.5%,8.3%
COc1cc2c(cc1NC(=O)Cc1ccc(C)cc1)oc1ccccc12,10µM*,-2.1%,8.9%,-1.0%,?,63.5%
C=CCOc1ccc(C(=O)/C=C2/C(=O)Nc3ccccc32)cc1,-20.3%,-5.6%,-19.3%[46.1 µM],2.1%,?,15.9%
CCN(CC)CCn1c2c(c(SCC(=O)Nc3cccc(C(F)(F)F)c3)nc1=O)CCC2,/,/,3.7%[46.1 µM],-0.4%,/,1.9%
COCCCn1c(C)cc(C(=O)CN2c3cccc4cccc(c34)S2(=O)=O)c1C,?,4.5%,/,22.4µM*,/,-0.6%
Cc1nc(-n2nc(C)c(CCC(C)C)c2C)sc1C(=O)Nc1cccc(Cl)c1C,/,/,?,-2.2%,23.4%[46.1 µM],29.1%
CCOC(=O)CNC(=O)c1cc2c(=O)n(CC)c3ccccc3c2s1,/,/,23.1%[46.1 µM],0.3%,-3.0%[46.1 µM],15.5%
COc1cc(/C=N/NC(=O)Cc2csc(N3CCOCC3)n2)cc(OC)c1O,7.4%,-5.5%,-5.9%,21.1%,-0.4%,18.8%
O=c1[nH]c(=O)n(Cc2ccccc2)c(O)c1C=NCCN1CCNCC1,10.7%,14.0%,4.2%,35.5µM*,16.3%,/
Cc1ccc(S(=O)(=O)N2CCCc3cc(NC(=O)c4ccc(C(F)(F)F)cc4)ccc32)cc1,/,/,?,3.0%,/,1.2%
CC(C)CCCCCCCCCCCCC(=O)NCC(=O)NC1C(C)OC(Nc2ncnc3nc[nH]c23)C(O)C1O (centres undefined),1µM*,?,0.0794µM*,/,?,?
